Records with an inconclusive call do not appear. A number with no mark means an inactive call. The call rests on the fitted dose curve; in most records, active means well fitted curve in the direction sought with a large enough effect; inconclusive means small, poorly fitted or top-dose-only effect, or effect the other way, or another doubt; inactive means no such curve, though single readings can be large or run the other way.
The compounds below were run against Pyruvate kinase PKLR (Homo sapiens) (UniProt P30613) (assay: Secondary LDH Assay for Activators of Human Liver Pyruvate Kinase: for Probe SAR). Conditions: purified hPK-L, LDH-coupled NADH fluorescence kinetic; series mostly up to 58.2 µM; activity change, positive = activation: at the top concentration.
Sequence of Pyruvate kinase PKLR (Homo sapiens) (P30613 whole entry, looked up): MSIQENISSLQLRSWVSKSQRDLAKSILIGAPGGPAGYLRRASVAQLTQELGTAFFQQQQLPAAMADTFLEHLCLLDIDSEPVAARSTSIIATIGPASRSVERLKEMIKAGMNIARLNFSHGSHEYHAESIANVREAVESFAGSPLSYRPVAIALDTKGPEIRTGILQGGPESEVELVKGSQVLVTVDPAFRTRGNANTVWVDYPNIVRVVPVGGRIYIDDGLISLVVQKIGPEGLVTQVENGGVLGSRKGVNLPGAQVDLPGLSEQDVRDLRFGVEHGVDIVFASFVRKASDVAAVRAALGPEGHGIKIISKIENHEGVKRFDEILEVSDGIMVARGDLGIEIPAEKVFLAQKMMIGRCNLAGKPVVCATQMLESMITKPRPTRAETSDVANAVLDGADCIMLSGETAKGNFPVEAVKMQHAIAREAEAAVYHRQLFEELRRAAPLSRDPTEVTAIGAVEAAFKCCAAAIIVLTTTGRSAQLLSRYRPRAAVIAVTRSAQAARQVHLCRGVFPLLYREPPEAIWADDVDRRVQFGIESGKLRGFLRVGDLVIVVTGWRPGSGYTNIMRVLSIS
From the text: NIH Chemical Genomics Center [NCGC]
Matthew G. Vander Heiden, M.D., Ph.D. [Harvard Medical School, 77 Avenue Louis Pasteur, Boston, MA 02115]
Human pyruvate kinase liver (hPK-L)enzyme was supplied as a highly purified (>95% pure) preparation from Harvard Medical School and a secondary assay was used to evaluate compounds. This assay couples the formation of pyruvate from hPK-R using lactate dehydrogenase (LDH) and NADH. The depletion of NADH is followed in a fluorescent-based kinetic assay that follows the formation of pyruvate to lactate, as catalyzed LDH. Pyruvate kinase substrates, PEP and ADP, were present in the assay at 0.1 mM and 4 mM respectively. In this kinetic assay initial rates were determined by following the fluorescence of NADH depletion.
NCGC Assay Protocol Summary:
Three uL of substrate mix (final concentration, 50 mM Tris-Cl pH 8.0, 200 mM KCl, 15 mM MgCl2, 0.1 mM PEP, 4.0 mM ADP, and 0.2 mM NADH) was dispensed into black-solid 1536 well plates. 23 nL of compounds were delivered by a pin tool and 1 uL of enzyme mix (final concentrations, 10 nM hPK-L and 1 uM of LDH) was added. Plates were immediately placed in ViewLux (Perkin Elmer) and NADH fluorescence was determined at 30 second exposure intervals for between 3 and 6 minutes. Data were normalized to the uninhibited and EC100 activation using known activators such as fructose-bis-phosphate.
With `CNc1cccc(S(=O)(=O)N2CCN(S(=O)(=O)c3ccc4c(c3)OCCO4)CC2)c1` the “activity change, positive = activation” value was -9.66%.
In the case of `CCNc1cccc(S(=O)(=O)N2CCCN(S(=O)(=O)c3ccc4c(c3)OCCO4)CC2)c1`, the “activity change, positive = activation” value is reported as 24.7%.
In the case of `O=C1CCc2cc(S(=O)(=O)Nc3cccc(C(F)(F)F)c3)ccc2N1`, the “activity change, positive = activation” value is reported as 23.7%.
With `O=C1CCc2cc(S(=O)(=O)Nc3cccc(B(O)O)c3)ccc2N1` the “activity change, positive = activation” value was -15.6%.
For `Cc1ccc(NS(=O)(=O)c2ccc3c(c2)n(C)c(=O)n3C)cc1C`, the “activity change, positive = activation” value was -11%.
For `Cc1ccc(NS(=O)(=O)c2ccc3c(c2)CC(=O)N3)cc1C`, the “activity change, positive = activation” value was 1.96%.
In the case of `COc1cccc(NS(=O)(=O)c2ccc3c(c2)CCC(=O)N3)c1`, the “activity change, positive = activation” value is reported as 1.38%.
For `COc1ccc(N2C(=O)c3ccccc3C2=O)cc1`, the “activity change, positive = activation” value was -12%.
For `Cc1ccc(NS(=O)(=O)c2ccc3c(c2)CCC(=O)N3)cc1F`, the “activity change, positive = activation” value was -11.2%.
`Cc1cc(NS(=O)(=O)c2ccc3c(c2)CCC(=O)N3)ccc1F` was tested, and the “activity change, positive = activation” value was -2.89%.
With `Cc1ccc(N2C(=O)c3ccccc3C2=O)c(C)c1` the “activity change, positive = activation” value was -9.01%.
`O=C1NS(=O)(=O)c2ccccc21` was tested, and the “activity change, positive = activation” value was -2.32%.
For `O=C1c2ccccc2C(=O)N1c1ccccc1O`, the “activity change, positive = activation” value was -5.86%.
For `Cc1ccc(NS(=O)(=O)c2cc3c(cc2Cl)CCC(=O)N3)cc1Cl`, the “activity change, positive = activation” value was 17.9%.
In the case of `O=C1c2ccccc2C(=O)N1c1cnc2ccccc2c1`, the “activity change, positive = activation” value is reported as -5.53%.
For `Cc1cccc(NS(=O)(=O)c2ccc3c(c2)CCC(=O)N3)c1`, the “activity change, positive = activation” value was 14.6%.
For `Cc1ccc(NS(=O)(=O)c2cc3c(cc2Cl)CCC(=O)N3)cc1C`, the “activity change, positive = activation” value was -5.71%.
`O=C1CCc2cc(S(=O)(=O)Nc3cccc(Br)c3)ccc2N1` was tested, and the “activity change, positive = activation” value was -13.1%.
With `O=C1c2ccccc2C(=O)N1c1cccc2ncccc12` the “activity change, positive = activation” value was -11.6%.
In the case of `Cc1ccc(NS(=O)(=O)c2ccc3c(c2)CCN(C(=O)C(F)(F)F)C3)cc1C`, the “activity change, positive = activation” value is reported as -14.6%.
With `Cc1ccc(NS(=O)(=O)c2ccc3c(c2)C(Cl)(Cl)C(=O)N3)cc1C` the “activity change, positive = activation” value was -2.21%.
For `O=C1CCc2cc(S(=O)(=O)Nc3cccc(-c4ccccc4)c3)ccc2N1`, the “activity change, positive = activation” value was 5.18%.
`O=C1CCc2cc(S(=O)(=O)Nc3cccc(Cl)c3)ccc2N1` was tested, and the “activity change, positive = activation” value was -13.6%.
For `Cc1ccc(N[S+](=O)([O-])c2cc3c(cc2CCc2ccccc2)NC(=O)CO3)cc1C`, the “activity change, positive = activation” value was -3.76%.
With `O=C1c2ccccc2C(=O)N1c1ccc2ncccc2c1` the “activity change, positive = activation” value was -8.34%.
For `O=C1c2ccccc2C(=O)N1c1cccc(=O)[nH]1`, the “activity change, positive = activation” value was -7.14%.
For `Cc1cc(N2C(=O)c3ccccc3C2=O)no1`, the “activity change, positive = activation” value was -3.11%.
`Cc1ccc(NS(=O)(=O)c2cc3c(cc2C)OCC(=O)N3)cc1C` was tested, and the “activity change, positive = activation” value was -4.44%.
With `COc1ccc(Nc2c(-c3ccc(C)o3)nc3ccccn23)cc1` the “activity change, positive = activation” value was -3.03%.
For `O=C1CCc2cc(S(=O)(=O)Nc3ccc(Cl)cc3)ccc2N1`, the “activity change, positive = activation” value was -12.1%.
For `O=C1CCc2cc(S(=O)(=O)Nc3ccccc3-c3ccccc3)ccc2N1`, the “activity change, positive = activation” value was 2%.
With `Cc1ccc(NS(=O)(=O)c2cccc(C(=O)O)c2)cc1C` the “activity change, positive = activation” value was 1.47%.
`Cc1ccc(NS(=O)(=O)c2cc3c(cc2N2CCC2)NC(=O)CC3)cc1C` was tested, and the “activity change, positive = activation” value was -23.5%.
`Cc1ccc(NS(=O)(=O)c2ccc3c(ccn3C)c2)cc1C` was tested, and the “activity change, positive = activation” value was 2.79%.
In the case of `Cc1c(Cl)cccc1NS(=O)(=O)c1cc2c(cc1F)NC(=O)CC2`, the “activity change, positive = activation” value is reported as 2.22%.
For `Cc1ccc(NS(=O)(=O)c2ccc3c(c2)CCC(=O)N3)cc1Cl`, the “activity change, positive = activation” value was 22.8%.
In the case of `O=C1c2ccccc2C(=O)N1c1ccncc1`, the “activity change, positive = activation” value is reported as 16%.
`O=C1CCc2cc(S(=O)(=O)Nc3ccc4ccccc4c3)ccc2N1` was tested, and the “activity change, positive = activation” value was 7.52%.
`Cc1ccc(NS(=O)(=O)c2ccc3c(c2)oc(=O)n3C)cc1C` was tested, and the “activity change, positive = activation” value was -4.95%.
With `Cc1nc(-c2ccc(S(=O)(=O)Nc3ccc(C)c(C)c3)s2)cs1` the “activity change, positive = activation” value was 12.5%.

Source: PubChem BioAssay AID2625 (National Center for Advancing Translational Sciences (NCATS), 2010)
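Further: 0% = uninhibited enzyme rate and 100% = full activation by fructose bisphosphate.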
